# Assay results reported in ChEMBL document CHEMBL3988442, “University of Dundee, Small-Polar-MMV Screening Library” (2021).
# For some assays here: Entries with a potency or affinity are not part of this list.
# Tests used:
# [1] = biological target: T1, Methionyl-tRNA synthetase, putative (Leishmania donovani (strain BPK282A1)) (UniProt E9BF75); experiment: Leishmania donovani Methionine tRNA synthetase (LdMetRS):v7. Dose response assay; format: functional; parameters: conc 80 nM, time 150 minutes
# T1 sequence (whole entry): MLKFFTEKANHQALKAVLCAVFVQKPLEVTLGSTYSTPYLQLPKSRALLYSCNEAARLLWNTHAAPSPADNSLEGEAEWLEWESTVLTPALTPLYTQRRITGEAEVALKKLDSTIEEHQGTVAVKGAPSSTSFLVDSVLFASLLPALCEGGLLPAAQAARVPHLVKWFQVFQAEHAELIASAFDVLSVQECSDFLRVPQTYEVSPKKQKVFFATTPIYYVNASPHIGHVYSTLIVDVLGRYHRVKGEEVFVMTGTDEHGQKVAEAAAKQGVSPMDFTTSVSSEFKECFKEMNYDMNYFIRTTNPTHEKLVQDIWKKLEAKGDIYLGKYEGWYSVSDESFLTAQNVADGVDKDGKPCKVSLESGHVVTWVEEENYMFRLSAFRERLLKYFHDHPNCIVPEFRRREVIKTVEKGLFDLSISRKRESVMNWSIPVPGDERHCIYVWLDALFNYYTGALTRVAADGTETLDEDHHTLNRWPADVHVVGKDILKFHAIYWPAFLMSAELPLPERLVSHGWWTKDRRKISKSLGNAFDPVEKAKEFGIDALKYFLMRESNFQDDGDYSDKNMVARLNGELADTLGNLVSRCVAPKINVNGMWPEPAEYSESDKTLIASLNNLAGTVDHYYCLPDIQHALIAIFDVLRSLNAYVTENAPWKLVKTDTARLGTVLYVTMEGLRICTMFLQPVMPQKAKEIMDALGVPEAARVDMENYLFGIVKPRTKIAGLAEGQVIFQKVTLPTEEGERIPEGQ
# [2] = biological target: Protein translocase subunit SecA (Escherichia coli (strain K12)) (UniProt P10408); experiment: Assay to Identify E. coli SecA ATPase Inhibitors; format: functional; parameters: scale not given: direction of the effect not stated beside the values; conditions: 30 µM
# [3] = biological target: T2, Ubiquitin-activating enzyme e1, putative (Leishmania donovani (strain BPK282A1)) (UniProt E9BSI1); experiment: Leishmania donovani Ubiquitin Activating Enzyme (LdE1); format: functional; parameters: scale not given: direction of the effect not stated beside the values; conditions: 30 µM
# T2 sequence (whole entry): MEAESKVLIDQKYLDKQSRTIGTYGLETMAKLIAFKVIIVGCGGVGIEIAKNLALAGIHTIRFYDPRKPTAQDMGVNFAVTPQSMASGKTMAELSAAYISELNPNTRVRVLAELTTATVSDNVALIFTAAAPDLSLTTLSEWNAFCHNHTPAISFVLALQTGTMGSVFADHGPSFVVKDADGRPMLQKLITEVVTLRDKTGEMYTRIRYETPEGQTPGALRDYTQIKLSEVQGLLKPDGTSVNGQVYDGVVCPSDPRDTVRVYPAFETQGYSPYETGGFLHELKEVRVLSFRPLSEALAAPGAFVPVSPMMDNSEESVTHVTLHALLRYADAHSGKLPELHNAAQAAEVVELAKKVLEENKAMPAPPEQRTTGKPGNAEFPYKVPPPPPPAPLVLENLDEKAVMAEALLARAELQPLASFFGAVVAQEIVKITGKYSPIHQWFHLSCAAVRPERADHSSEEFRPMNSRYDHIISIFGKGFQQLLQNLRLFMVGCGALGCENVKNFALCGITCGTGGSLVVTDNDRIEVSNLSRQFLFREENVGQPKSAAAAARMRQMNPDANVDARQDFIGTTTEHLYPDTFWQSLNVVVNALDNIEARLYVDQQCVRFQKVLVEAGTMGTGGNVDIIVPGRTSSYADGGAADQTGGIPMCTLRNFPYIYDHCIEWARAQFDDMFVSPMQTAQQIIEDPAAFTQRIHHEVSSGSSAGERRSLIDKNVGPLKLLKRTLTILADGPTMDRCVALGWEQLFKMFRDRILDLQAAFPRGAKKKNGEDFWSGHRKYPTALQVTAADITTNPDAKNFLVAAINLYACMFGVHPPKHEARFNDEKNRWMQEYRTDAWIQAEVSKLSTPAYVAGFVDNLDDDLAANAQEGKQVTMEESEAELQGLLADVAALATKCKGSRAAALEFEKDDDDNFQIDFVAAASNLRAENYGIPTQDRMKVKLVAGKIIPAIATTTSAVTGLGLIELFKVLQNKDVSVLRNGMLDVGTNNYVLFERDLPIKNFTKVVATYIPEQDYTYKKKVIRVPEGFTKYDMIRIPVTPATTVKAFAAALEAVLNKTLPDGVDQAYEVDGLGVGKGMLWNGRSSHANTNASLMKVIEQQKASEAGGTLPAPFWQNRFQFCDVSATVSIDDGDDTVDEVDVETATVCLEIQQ
# [4] = biological target: AMP-activated protein kinase, AMPK (Homo sapiens) (UniProt P54646+O43741+P54619+Q9UGJ0+Q9Y478+Q13131+Q9UGI9); experiment: AMP-dependent Kinase enzyme assay. An in vitro enzyme assay that detects ADP turnover that is directly proportional to AMPK activity. This uses naive AMPK that is activated during the assay with MK-8722; format: functional; parameters: scale not given: direction of the effect not stated beside the values; conditions: 30 µM
# [5] = biological target: Sialic acid-binding Ig-like lectin 9 (Homo sapiens) (UniProt Q9Y336); experiment: Hs-Siglec9 ALPHAscreen SOP 20170721; parameters: scale not given: direction of the effect not stated beside the values; conditions: 10 µM
# Trypanosoma cruzi = experiment: Trypanosoma cruzi phosphomannomutase and mannose-1-phosphate guanylyltransferase assay; format: functional; parameters: scale not given: direction of the effect not stated beside the values; conditions: 10 µM
# [6] = biological target: T3, Arginase-2, mitochondrial (Homo sapiens) (UniProt P78540); experiment: in vitro enzyme assay to detect the production of urea directly proportional to the activity of Arginase II; format: functional; parameters: scale not given: in the data most compounds retested in dose-response had high values; conditions: 33.3 µM
# T3 sequence (whole entry): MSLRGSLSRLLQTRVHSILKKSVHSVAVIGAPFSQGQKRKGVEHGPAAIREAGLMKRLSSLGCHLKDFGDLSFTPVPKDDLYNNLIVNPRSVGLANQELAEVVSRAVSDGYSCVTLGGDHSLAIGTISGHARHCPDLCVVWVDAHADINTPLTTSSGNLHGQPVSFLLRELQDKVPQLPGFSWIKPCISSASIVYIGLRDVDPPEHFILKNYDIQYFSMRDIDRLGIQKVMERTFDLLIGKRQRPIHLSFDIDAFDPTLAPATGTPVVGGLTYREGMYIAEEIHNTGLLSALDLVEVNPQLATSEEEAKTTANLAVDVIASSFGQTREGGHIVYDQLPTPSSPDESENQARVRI
# [7] = biological target: T4, Proteasome subunit beta (Trypanosoma cruzi) (UniProt O96673); experiment: Trypanosoma cruzi proteasome chymotrypsin-like activity (TcProtChymo) assay.; format: functional; parameters: scale not given: in the data most compounds retested in dose-response had high values; conditions: 9.37 µM
# T4 sequence (whole entry): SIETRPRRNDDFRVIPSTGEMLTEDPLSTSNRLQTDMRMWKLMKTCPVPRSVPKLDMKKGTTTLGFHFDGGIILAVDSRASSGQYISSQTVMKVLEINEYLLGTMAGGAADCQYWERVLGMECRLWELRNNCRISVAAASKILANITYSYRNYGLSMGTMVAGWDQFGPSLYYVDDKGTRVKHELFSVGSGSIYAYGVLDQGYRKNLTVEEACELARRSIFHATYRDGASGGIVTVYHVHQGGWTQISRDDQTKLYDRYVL
# Homo sapiens = species on record: Homo sapiens; experiment: To identify inhibition of the IFN signalling (Jak-Stat) pathway via expression of an eGFP reporter gene under the control of an IFN-stimulated response element (ISRE) containing MxA promoter.; format: functional; parameters: scale not given: direction of the effect not stated beside the values; conditions: 30 µM
# [8] = biological target: T5, Tyrosyl-tRNA synthetase, putative (Trypanosoma cruzi (strain CL Brener)) (UniProt Q4DSP6); experiment: Trypanosoma cruzi tyrosyl tRNA synthetase (TcYRS) _High Tyrosine SOP; format: functional; parameters: scale not given: in the data most compounds retested in dose-response had high values; conditions: 30 µM
# T5 sequence (whole entry): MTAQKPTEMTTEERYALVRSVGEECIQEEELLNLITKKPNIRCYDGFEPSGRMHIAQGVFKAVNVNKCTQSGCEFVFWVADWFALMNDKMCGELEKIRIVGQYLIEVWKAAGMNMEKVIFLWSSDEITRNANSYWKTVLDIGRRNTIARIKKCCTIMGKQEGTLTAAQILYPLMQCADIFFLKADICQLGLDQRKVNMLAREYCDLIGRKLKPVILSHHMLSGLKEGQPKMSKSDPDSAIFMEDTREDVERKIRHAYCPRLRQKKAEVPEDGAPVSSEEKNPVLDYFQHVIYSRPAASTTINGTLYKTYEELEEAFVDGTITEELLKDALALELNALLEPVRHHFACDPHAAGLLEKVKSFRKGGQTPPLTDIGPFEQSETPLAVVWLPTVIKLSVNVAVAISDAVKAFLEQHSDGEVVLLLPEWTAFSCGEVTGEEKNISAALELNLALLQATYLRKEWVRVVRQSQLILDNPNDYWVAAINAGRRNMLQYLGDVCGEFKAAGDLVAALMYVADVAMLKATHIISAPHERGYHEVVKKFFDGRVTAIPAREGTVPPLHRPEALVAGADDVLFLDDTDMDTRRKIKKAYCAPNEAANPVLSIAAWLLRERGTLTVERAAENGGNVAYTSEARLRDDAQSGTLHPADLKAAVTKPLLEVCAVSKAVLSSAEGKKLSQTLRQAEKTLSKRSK
# [9] = biological target: T5, Tyrosyl-tRNA synthetase, putative (Trypanosoma cruzi (strain CL Brener)); experiment: Trypanosoma cruzi tyrosyl tRNA synthetase (TcYRS) SOP; format: functional; parameters: scale not given: direction of the effect not stated beside the values; conditions: 30 µM
# [10] = biological target: Chromo domain-containing protein 1 (Saccharomyces cerevisiae (strain ATCC 204508 / S288c) (Baker's yeast)) (UniProt P32657); experiment: ScCHD-1 Enzyme Inhibition Assay; format: functional; parameters: scale not given: in the data most compounds retested in dose-response had high values; conditions: 30 µM
# Sequence of Chromo domain-containing protein 1 (Saccharomyces cerevisiae (strain ATCC 204508 / S288c) (Baker's yeast)) (P32657 whole entry, the tested form may be a part): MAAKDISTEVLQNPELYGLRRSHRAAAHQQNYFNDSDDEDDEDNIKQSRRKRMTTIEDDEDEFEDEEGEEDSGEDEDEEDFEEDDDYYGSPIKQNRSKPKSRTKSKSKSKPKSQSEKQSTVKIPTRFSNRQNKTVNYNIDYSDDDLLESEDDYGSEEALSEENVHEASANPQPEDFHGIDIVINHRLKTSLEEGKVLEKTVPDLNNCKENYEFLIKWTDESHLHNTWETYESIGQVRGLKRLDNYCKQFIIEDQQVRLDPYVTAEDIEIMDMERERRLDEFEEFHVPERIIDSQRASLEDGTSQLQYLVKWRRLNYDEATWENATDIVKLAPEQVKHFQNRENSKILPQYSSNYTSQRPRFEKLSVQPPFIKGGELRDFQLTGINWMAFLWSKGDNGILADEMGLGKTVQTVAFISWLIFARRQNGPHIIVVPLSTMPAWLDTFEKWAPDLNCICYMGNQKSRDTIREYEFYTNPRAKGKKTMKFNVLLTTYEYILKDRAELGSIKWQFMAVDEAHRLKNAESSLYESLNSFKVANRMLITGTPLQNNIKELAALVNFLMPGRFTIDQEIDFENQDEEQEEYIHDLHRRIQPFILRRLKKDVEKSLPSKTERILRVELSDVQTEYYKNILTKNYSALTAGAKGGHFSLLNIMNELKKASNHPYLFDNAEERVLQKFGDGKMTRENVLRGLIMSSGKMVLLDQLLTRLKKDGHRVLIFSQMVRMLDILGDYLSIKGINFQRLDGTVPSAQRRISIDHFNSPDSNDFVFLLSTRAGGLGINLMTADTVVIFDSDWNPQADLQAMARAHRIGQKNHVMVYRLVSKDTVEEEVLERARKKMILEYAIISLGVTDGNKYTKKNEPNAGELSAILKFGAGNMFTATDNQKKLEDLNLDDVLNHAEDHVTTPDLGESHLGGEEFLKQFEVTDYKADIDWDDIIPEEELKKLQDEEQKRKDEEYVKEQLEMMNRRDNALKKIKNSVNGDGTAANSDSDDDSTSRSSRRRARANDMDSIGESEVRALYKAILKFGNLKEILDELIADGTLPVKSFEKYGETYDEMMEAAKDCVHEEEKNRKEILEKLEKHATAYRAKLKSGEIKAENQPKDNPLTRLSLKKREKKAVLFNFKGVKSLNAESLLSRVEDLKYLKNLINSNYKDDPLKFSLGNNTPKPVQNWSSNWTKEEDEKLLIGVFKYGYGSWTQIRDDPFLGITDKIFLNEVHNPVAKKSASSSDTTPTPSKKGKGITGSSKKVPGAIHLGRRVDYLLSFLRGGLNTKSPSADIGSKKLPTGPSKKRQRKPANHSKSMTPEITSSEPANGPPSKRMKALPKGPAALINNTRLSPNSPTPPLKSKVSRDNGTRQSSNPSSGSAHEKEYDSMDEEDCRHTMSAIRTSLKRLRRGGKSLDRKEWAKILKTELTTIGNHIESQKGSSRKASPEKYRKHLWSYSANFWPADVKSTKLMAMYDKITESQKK
# Sequence of Sialic acid-binding Ig-like lectin 9 (Homo sapiens) (Q9Y336 whole entry): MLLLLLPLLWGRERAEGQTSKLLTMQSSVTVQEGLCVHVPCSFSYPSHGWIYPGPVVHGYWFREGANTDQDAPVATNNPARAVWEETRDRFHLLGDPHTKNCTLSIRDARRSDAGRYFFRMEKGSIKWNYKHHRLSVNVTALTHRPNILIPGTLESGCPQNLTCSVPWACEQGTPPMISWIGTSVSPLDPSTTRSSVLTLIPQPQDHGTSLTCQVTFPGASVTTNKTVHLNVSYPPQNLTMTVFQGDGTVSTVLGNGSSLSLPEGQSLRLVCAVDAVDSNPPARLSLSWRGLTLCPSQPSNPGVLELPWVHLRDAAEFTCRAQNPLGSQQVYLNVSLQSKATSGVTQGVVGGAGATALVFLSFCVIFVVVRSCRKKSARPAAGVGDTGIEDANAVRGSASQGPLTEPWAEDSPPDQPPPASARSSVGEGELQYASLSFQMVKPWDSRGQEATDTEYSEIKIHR
# Sequence of Protein translocase subunit SecA (Escherichia coli (strain K12)) (P10408 whole entry): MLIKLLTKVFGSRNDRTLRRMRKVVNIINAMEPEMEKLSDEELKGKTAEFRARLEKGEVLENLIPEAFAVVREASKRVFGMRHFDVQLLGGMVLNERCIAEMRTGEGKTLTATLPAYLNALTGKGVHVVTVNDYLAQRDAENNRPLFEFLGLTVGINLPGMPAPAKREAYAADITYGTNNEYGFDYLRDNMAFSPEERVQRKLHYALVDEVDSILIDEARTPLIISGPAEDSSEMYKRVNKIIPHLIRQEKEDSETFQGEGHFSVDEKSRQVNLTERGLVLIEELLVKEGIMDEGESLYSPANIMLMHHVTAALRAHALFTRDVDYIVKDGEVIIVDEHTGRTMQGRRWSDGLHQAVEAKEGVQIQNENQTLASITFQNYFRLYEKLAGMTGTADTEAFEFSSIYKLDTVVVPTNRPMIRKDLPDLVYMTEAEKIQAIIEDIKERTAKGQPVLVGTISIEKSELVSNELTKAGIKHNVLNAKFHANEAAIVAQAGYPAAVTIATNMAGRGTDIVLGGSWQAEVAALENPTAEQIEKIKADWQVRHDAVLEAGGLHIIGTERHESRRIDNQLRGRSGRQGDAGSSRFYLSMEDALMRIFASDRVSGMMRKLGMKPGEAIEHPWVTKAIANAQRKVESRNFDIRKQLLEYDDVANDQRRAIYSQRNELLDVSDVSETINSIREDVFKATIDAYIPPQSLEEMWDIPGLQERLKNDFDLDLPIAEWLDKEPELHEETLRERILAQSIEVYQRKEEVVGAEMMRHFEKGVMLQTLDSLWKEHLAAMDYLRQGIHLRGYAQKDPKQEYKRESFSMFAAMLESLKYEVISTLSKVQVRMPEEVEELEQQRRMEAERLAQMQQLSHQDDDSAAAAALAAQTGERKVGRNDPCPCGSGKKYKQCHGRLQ
smiles,measurement,setting,value
COc1ccccc1C(=O)NC(c1ccccn1)[C@H]1CC[C@H](CN)CC1 (some centres undefined),PXC50,"[1]; BOTTOM -1.193557467, HILLSLOPE 1.40396169, MAX_EFFECT 57.36568458, TOP 100.0",4.08
same,PXC50,"[1]; BOTTOM -5.444679276, HILLSLOPE 1.669546179, MAX_EFFECT 75.83892617, TOP 100.0",4.3
same,PXC50,"[1]; BOTTOM -12.31313032, HILLSLOPE 1.366255023, MAX_EFFECT 79.86111111, TOP 100.0",4.41
same,PXC50,[1]; MAX_EFFECT 0.790513834,< 4
same,PXC50,[1]; MAX_EFFECT 6.349206349,< 4
CCN(CC)c1ccc2ccc(C(=O)NC3CC3)cn12,PXC50,[1]; MAX_EFFECT 23.88888889,< 4
same,PXC50,[1]; MAX_EFFECT 27.69953052,< 4
same,PXC50,[1]; MAX_EFFECT 36.60245184,< 4
same,PXC50,[1]; MAX_EFFECT 45.65217391,< 4
same,PXC50,[1]; MAX_EFFECT 46.2585034,< 4
COc1ccc(OC)c(C2CCN(c3ccc4cc[nH]c4n3)C2)c1 (centres undefined),PXC50,"[1]; BOTTOM 1.480634741, HILLSLOPE 1.299916262, MAX_EFFECT 56.52173913, TOP 100.0",4.07
same,PXC50,"[1]; BOTTOM -1.247583822, HILLSLOPE 1.089672094, MAX_EFFECT 58.06451613, TOP 100.0",4.11
same,PXC50,"[1]; BOTTOM -8.715782986, HILLSLOPE 1.383269592, MAX_EFFECT 51.81518152, TOP 100.0",4.09
same,PXC50,[1]; MAX_EFFECT 37.4800638,< 4
same,PXC50,[1]; MAX_EFFECT 42.80230326,< 4
O=C(c1ccc2[nH]ccc2c1)N1CCn2cnc(COCC3CC3)c2C1,PXC50,"[1]; BOTTOM 5.122464756, HILLSLOPE 1.784249951, MAX_EFFECT 79.5379538, TOP 100.0",4.27
same,PXC50,"[1]; BOTTOM 5.453463465, HILLSLOPE 1.390916791, MAX_EFFECT 57.24637681, TOP 100.0",4.07
same,PXC50,[1]; MAX_EFFECT 37.27598566,< 4
same,Percent Effect,[2],1.11%
same,Percent Effect,[3],7.79%
same,Percent Effect,[4],5.2%
same,Percent Effect,[5],-2.14%
same,Percent Effect,Trypanosoma cruzi,-2.66%
same,Percent Effect,[6],13.6%
same,Percent Effect,[7],17.4%
same,Percent Effect,Homo sapiens,5.61%
same,Percent Effect,[8],26.5%
same,Percent Effect,[9],37.2%
same,Percent Effect,[10],-6.46%
